Potency data for 16 compounds are collected here from PubChem BioAssay (NCATS).

What all share (assay): qHTS profiling for inhibitors of Plasmodium falciparum proliferation (AID 504749); note: nearly all actives have a fitted effect of over 60% in size
Settings in all cases: P. falciparum in erythrocytes, SYBR Green DNA, 72 h; series mostly up to 12.8 µM
In general terms: Quantitative high-throughput screening tests each substance at several concentrations.

One assay concerns AS120. In short, it runs like this:
(§1)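 Each compound contacts P. falciparum-infected red blood cells for 72 h at 37 C; lysis buffer (Tris, EDTA, saponin, Triton X, SYBR Green I) is added and fluorescence measured next morning; values normalized to controls.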

The subject of the next assay is CP286. In short, it runs like this: as §1
The subject of another assay is CP297. In short, it runs like this: as §1
The test system of another assay is DIV30. In short, it runs like this:
as §1

A further assay has as its system N140. In short, it runs like this:
as §1

A further assay relates to PC26. In short, it runs like this: as §1
The next assay concerns TAB109. In short, it runs like this:
as §1

Another assay concerns TAB165. In short, it runs like this: as §1
In the next assay the test system is SC27B. In short, it runs like this:
as §1

The next assay deals with CP185. In short, it runs like this: as §1
The subject of another assay is CP194. In short, it runs like this:
as §1

The subject of the next assay is CP266. In short, it runs like this: as §1
In the next assay the test system is CP238. In short, it runs like this: as §1
The next assay deals with CP256. In short, it runs like this:
as §1

In another assay the test system is CP269. In short, it runs like this:
as §1

For a further assay, the system named is CP291. In short, it runs like this: as §1
A further assay deals with CP325. In short, it runs like this:
as §1

For another assay, the system named is ECU. In short, it runs like this: as §1
In another assay the test system is FAB9. In short, it runs like this: as §1
The next assay deals with PC15. In short, it runs like this: as §1

Each structure is given as a SMILES string. Inconclusive results are not listed. Active and inactive are the calls of the source. Calls come from the whole dose curve; as a rule, active = well fitted inhibition curve with a large enough effect; inconclusive = small, poorly fitted or top-dose-only effect; inactive = flat fitted curve, though single readings scatter.
Potency is the fitted concentration of half-maximal effect.

As to `CCOC(=O)Oc1c(OC)cc(C(=O)O[C@H]2C[C@H]3CN4CCc5c([nH]c6cc(OC)ccc56)[C@@H]4C[C@H]3[C@@H](C(=O)OC)[C@@H]2OC)cc1OC`, the Potency with AS120 is 3.55 µM (active); in the assay on CP286, 2.51 µM (active); in the assay on CP297 it was 7.21 µM (active); in the assay on DIV30 it was 7.21 µM (active); with N140, 3.55 µM (active); in the assay with PC26, 5.73 µM (active). Besides, the Potency with TAB109 and in the assay on TAB165 was 3.55 µM (active) in each case.
Turning to `O=C(O)[C@@H]1[C@@H]2C[C@H]3c4[nH]c5ccccc5c4CCN3C[C@@H]2CC[C@@H]1O`, the Potency entry in the assay with N140, in the assay with PC26 and with SC27B was “inactive” each time.
Consider `CCC(=O)OCC(=O)[C@@]1(OC(=O)CC)[C@H](C)C[C@@H]2[C@@H]3[C@H]([C@@H](O)C[C@@]21C)[C@]1(C)C=CC(=O)C=C1C[C@@H]3Cl`, for which the Potency entry with CP185, in the assay with CP194 and in the assay on CP266 was “inactive” throughout. In addition, the Potency is 5.1 µM (active) in the assay on CP297 and 3.98 µM (active) in the assay on TAB165.
For the compound `C[C@H](CCC(=O)O)[C@H]1CC[C@@H]2[C@@H]3[C@@H](O)C[C@H]4C[C@@H](O)CC[C@@]4(C)[C@H]3CC[C@@]21C`, the Potency entry in the assay on AS120, in the assay with CP185, with CP194, with CP238, in the assay on CP256 and with CP266 was “inactive” in each case. Also, the Potency result in the assay with CP269, in the assay with CP286, in the assay on CP291, in the assay with CP297, in the assay on CP325 and with DIV30 was “inactive” throughout. Further, the Potency entry in the assay with ECU, with FAB9, in the assay on N140, with PC15, in the assay on PC26 and with TAB109 was “inactive” in each case. In the assay with TAB165, the Potency result was “inactive”.
On to `Cc1ccsc1/C=C\C1=NCCCN1C`, for which the Potency result in the assay with AS120, in the assay on CP185, with CP194, with CP238, with CP256 and in the assay with CP266 was “inactive” each time. Moreover, the Potency entry in the assay with CP269, in the assay with CP286, in the assay on CP291, with CP297, in the assay with CP325 and in the assay with DIV30 was “inactive” in each case. The Potency result in the assay with ECU, in the assay on FAB9, in the assay on N140, with PC15, with PC26 and in the assay on SC27B was “inactive” in each case. Further, the Potency entry in the assay with TAB109 and with TAB165 was “inactive” in each case.
For `CC1=C(C(=O)O)N2C(=O)[C@@H](NC(=O)[C@@H](N)c3ccc(O)cc3)[C@@H]2SC1`, the Potency entry in the assay with AS120, with CP185, with CP194, in the assay on CP238, in the assay on CP256 and with CP266 was “inactive” each time. Further, the Potency result with CP269, in the assay with CP286, in the assay on CP291, with CP297, in the assay with CP325 and in the assay on DIV30 was “inactive” throughout. In addition, the Potency result in the assay with ECU, with FAB9, in the assay on N140, in the assay with PC15, in the assay with PC26 and with SC27B was “inactive” throughout. For the same compound, the Potency entry in the assay with TAB109 and in the assay on TAB165 was “inactive” each time.
Turning to `CC1(C)[C@@H](OC(=O)CCC(=O)O)CC[C@@]2(C)[C@H]1CC[C@@]1(C)[C@H]2C(=O)C=C2[C@H]3C[C@](C)(C(=O)O)CC[C@]3(C)CC[C@@]21C`, the Potency result in the assay on AS120, in the assay on CP185, in the assay on CP194, with CP238, in the assay with CP256 and in the assay on CP266 was “inactive” in each case. Besides, the Potency result with CP269, in the assay with CP286, in the assay on CP291, in the assay on CP297, in the assay on CP325 and with DIV30 was “inactive” throughout. In addition, the Potency result with ECU, in the assay on FAB9, with N140, in the assay on PC15, in the assay with PC26 and in the assay with SC27B was “inactive” in each case. The Potency entry in the assay with TAB109 and in the assay on TAB165 was “inactive” each time.
Regarding `O=C(O)COCCN1CCN([C@@H](c2ccccc2)c2ccc(Cl)cc2)CC1`, the Potency result in the assay with AS120, with CP185, in the assay on CP194, with CP238, in the assay with CP256 and in the assay with CP266 was “inactive” in each case. For the same compound, the Potency result in the assay with CP269, with CP286, in the assay with CP291, in the assay with CP297, with CP325 and in the assay on DIV30 was “inactive” in each case. The Potency entry in the assay on ECU, with FAB9, with N140, in the assay with PC15, in the assay on PC26 and with SC27B was “inactive” in each case. For the same compound, the Potency entry in the assay with TAB109 and in the assay with TAB165 was “inactive” each time.
Consider `Cc1cccc(CN2CCN([C@@H](c3ccccc3)c3ccc(Cl)cc3)CC2)c1`, for which the Potency entry with CP194, in the assay with CP238, with CP256, in the assay with CP266, in the assay on CP269 and in the assay on CP291 was “inactive” in each case. Besides, the Potency result in the assay on CP297, in the assay on CP325 and with FAB9 was “inactive” throughout.
For the compound `CCN(CC)CCOC(=O)[C@@H](Cc1cccc2ccccc12)C[C@@H]1CCCO1`, the Potency result in the assay with AS120, with CP185, in the assay on CP194, in the assay on CP238, with CP256 and with CP266 was “inactive” throughout. Further, the Potency result with CP269, with CP286, with CP291, with CP297, in the assay with CP325 and in the assay on DIV30 was “inactive” each time. Moreover, the Potency entry in the assay with ECU, in the assay on FAB9, with N140, in the assay with PC15, in the assay on SC27B and in the assay on TAB109 was “inactive” in each case. Also, in the assay on TAB165, the Potency entry was “inactive”.
For the compound `CN1CCC[C@@H](CC2c3ccccc3Sc3ccccc32)C1`, the Potency entry with CP185, in the assay on CP238, in the assay with CP256, in the assay on CP266, with CP269 and with CP297 was “inactive” in each case. The Potency result with CP325, in the assay with ECU, with FAB9 and in the assay with SC27B was “inactive” throughout.
On to `NC[C@@H]1O[C@H](O[C@H]2[C@H](O)[C@H](O[C@@H]3O[C@H](CO)[C@@H](O)[C@H](N)[C@@H]3O)[C@@H](N)C[C@H]2N)[C@@H](O)[C@H](O)[C@@H]1O`, for which the Potency entry in the assay with AS120, in the assay with CP185, in the assay on CP194, with CP238, in the assay on CP256 and in the assay with CP266 was “inactive” each time. Further, the Potency result with CP269, in the assay on CP286, in the assay on CP291, in the assay with CP297, in the assay on CP325 and with DIV30 was “inactive” in each case. In addition, the Potency entry in the assay with ECU, with FAB9, in the assay on N140, with PC15, in the assay with PC26 and in the assay with SC27B was “inactive” in each case. Also, the Potency result in the assay on TAB109 and in the assay on TAB165 was “inactive” each time.
Take `C[C@@H](CNC1CCCCC1)OC(=O)c1ccccc1`: the Potency entry in the assay on CP185 and in the assay with CP266 was “inactive” in each case. Moreover, the Potency in the assay with PC26 was 5.73 µM (active); in the assay with SC27B, 3.55 µM (active); in the assay on TAB109, 3.55 µM (active).
Regarding `CN1CCO[C@H](c2ccccc2)c2ccccc2C1`, the Potency result in the assay with CP266, in the assay on CP269, in the assay with CP286, in the assay on CP291, in the assay with CP297 and in the assay on ECU was “inactive” in each case. Moreover, the Potency result in the assay on FAB9, in the assay on PC15, with PC26 and with SC27B was “inactive” in each case.
`CC(C)(C)NC[C@H](O)COc1cccc2c1C[C@@H](O)[C@@H](O)C2`: the Potency entry with AS120, in the assay on CP185, in the assay on CP194, in the assay with CP238, with CP256 and in the assay with CP266 was “inactive” throughout. The Potency entry in the assay with CP269, in the assay on CP286, with CP291, in the assay on CP297, with CP325 and with DIV30 was “inactive” each time. The Potency entry with ECU, in the assay with FAB9, in the assay with N140, with PC15, in the assay on PC26 and with SC27B was “inactive” throughout. The Potency entry in the assay on TAB109 and in the assay with TAB165 was “inactive” throughout.
`CCc1c(C)[nH]c2c1C(=O)[C@H](CN1CCOCC1)CC2`: the Potency entry with AS120, with CP185, with CP194, with CP238, in the assay on CP256 and with CP266 was “inactive” in each case. The Potency entry in the assay with CP269, in the assay with CP286, in the assay with CP291, in the assay with CP297, in the assay on CP325 and in the assay on DIV30 was “inactive” in each case. Besides, the Potency result with ECU, with FAB9, with N140, with PC15, in the assay on PC26 and in the assay with SC27B was “inactive” throughout. Moreover, the Potency result with TAB109 and with TAB165 was “inactive” in each case.
